Each structure is given as a SMILES string. The source made the active and inactive calls. The calls were made as follows: active = hit-call score of the fitted dose curve at least 0.9, where 1 is the maximum; inactive = score below 0.9.

Assay [1] in a line: ATG_CRE_CIS: Attagene CIS-FACTORIAL HepG2 Assay for human cAMP Responsive Element (CRE) binding protein 3 (AID 2282926). The following applies: HepG2 CRE cis-reporter, Attagene multiplexed mRNA; actives raise or lower the signal. In outline: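 Capillary electrophoresis of 6-FAM-labelled, HpaI-digested PCR products quantified reporter transcripts. These came from HepG2 transiently transfected with cis-element reporters and exposed to test chemicals for 24 hours, with DMSO defining baseline activity.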

Assay [2] addresses CCAAT/enhancer-binding protein beta (Homo sapiens) (UniProt P17676). Put plainly: ATG_C_EBP_CIS: Attagene CIS-FACTORIAL HepG2 Assay for human CCAAT/Enhancer Binding Protein (C/EBP) beta (AID 2282927). The following applies: HepG2 Attagene cis-factorial transcription factor reporter; actives raise or lower the signal. The method, boiled down:
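Following a 24 h incubation with test chemical, transfected HepG2 cells yielded RNA whose reporter transcripts were quantified by RT-PCR and fluorescent capillary electrophoresis, with DMSO serving as baseline for bidirectional fitting.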

Assay [3] can be described thus: ATG_CMV_CIS: Attagene CIS-FACTORIAL HepG2 Assay for human CMV (Internal Marker) (AID 2282928).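 Also: endpoint acts as a background internal control marker rather than a target.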 The following applies: HepG2 CMV promoter reporter, transcription factor profiling; actives raise or lower the signal. In outline: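 Fluorescence intensity of RT-PCR-derived reporter fragments, resolved by capillary electrophoresis, gives the signal. HepG2 liver cells bearing transfected cis-element reporters were treated 24 h; activity in either direction was fit relative to DMSO-treated controls.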

Assay [4] is described as follows: ATG_DR4_LXR_CIS: Attagene CIS-FACTORIAL HepG2 Assay for human Liver X Receptor (LXR), DR4 submotif (AID 2282929). The following applies: HepG2 Attagene DR4 cis-reporter, mRNA transcription; actives raise or lower the signal. The method, boiled down: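 Cells were transfected with multiple reporter transcription units, exposed to chemicals for 24 hours, then lysed for RNA. Reporter mRNA induction was measured by RT-PCR with capillary electrophoresis detection and fitted in both directions relative to DMSO.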

The nature of assay [5]: ATG_AP_1_CIS: Attagene CIS-FACTORIAL HepG2 Assay for human Activator Protein 1 (AP-1) (AID 2282931). The following applies: HepG2 Attagene cis-factorial AP-1 reporter mRNA; actives raise or lower the signal. In outline: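 Endogenous transcription-factor activity in human HepG2 liver cells is read through a cis-promoter reporter transcript, sampled 24 h after dosing. Detection uses RT-PCR with capillary electrophoresis; values come from bidirectional fitting relative to DMSO.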

A short description of assay [6]: ATG_AP_2_CIS: Attagene CIS-FACTORIAL HepG2 Assay for human Activator Protein 2 (AP-2) (AID 2282932). The following applies: HepG2 AP-2 cis-reporter, Attagene transcription factor profiling; actives raise or lower the signal. The method, boiled down: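 Cells (HepG2) transfected with promoter-driven reporter constructs, treated 24 h. Total RNA reverse-transcribed, reporter cDNA PCR-amplified, FAM-labelled by primer extension, digested, resolved by capillary electrophoresis. Activity fitted both directions versus DMSO.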

Assay [7] can be described thus: ATG_BRE_CIS: Attagene CIS-FACTORIAL HepG2 Assay for human Bone Morphogenetic Protein (BMP) Response Element (BRE) (AID 2282933). The following applies: HepG2 BMP response element reporter, Attagene transcription factor profiling; actives raise or lower the signal. In outline:
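HepG2 cells transiently transfected with CIS reporter units (endogenous TF activity, BMP response element), dosed 24 h. Reporter mRNA quantified by RT-PCR, fluorescent labelling and capillary electrophoresis; bidirectional fit vs DMSO baseline.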

Assay [8] concerns the target Transcription factor E2F1 (Homo sapiens) (UniProt Q01094). The experiment in a line: ATG_E2F_CIS: Attagene CIS-FACTORIAL HepG2 Assay for human E2F Transcription Factor 1 (AID 2282935). The following applies: HepG2 Attagene cis-reporter, E2F reporter RNA transcripts; actives raise or lower the signal. The method, boiled down:
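First, HepG2 cells were transfected with reporter transcription units. Next, they were dosed for 24 h. Then RNA was isolated, converted to cDNA, PCR-amplified, FAM-labeled, HpaI-digested and analyzed by capillary electrophoresis.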

A short description of assay [9]: ATG_E_Box_CIS: Attagene CIS-FACTORIAL HepG2 Assay for human Enhancer Box (E-box) (AID 2282936). The following applies: HepG2 E-box cis-reporter transcription, actives raise or lower the signal. The method, boiled down: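 Endogenous transcription factor activity was sensed in human HepG2 liver cells through transfected cis-promoter reporter units. After 24 h of dosing, total RNA was reverse-transcribed and reporter cDNA resolved by capillary electrophoresis.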

A short description of assay [10]: ATG_M_61_CIS: Attagene CIS-FACTORIAL HepG2 Assay for M61 Transcription Factor (Internal Marker) (AID 2282937). The following applies: HepG2 Attagene CIS-FACTORIAL M61 internal marker reporter; actives raise or lower the signal. In outline:
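Cells were transfected with reporter units under cis-regulatory promoters, treated with chemicals for 24 h, then lysed for RNA. Reporter transcripts were quantified by RT-PCR and capillary electrophoresis, and activity was fitted bidirectionally against DMSO.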

Assay [11] can be described thus: ATG_EGR_CIS: Attagene CIS-FACTORIAL HepG2 Assay for human Early Growth Response 1 (EGR1) (AID 2282938). The following applies: HepG2 Attagene CIS-FACTORIAL EGR reporter mRNA; actives raise or lower the signal. In outline: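 Endogenous TF activity in HepG2 liver cells was gauged through cis-promoter reporter constructs transiently transfected. After 24 h dosing, reporter mRNA was quantified by RT-PCR and capillary electrophoresis, and curves fitted in both directions versus DMSO.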

Assay [12] is described as follows: ATG_Ets_CIS: Attagene CIS-FACTORIAL HepG2 Assay for human Erythroblast Transformation Specific (ETS) (AID 2282941). The following applies: HepG2 ETS cis-reporter transcription, actives raise or lower the signal. In outline:
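Multiplexed reporter transcript profiling: HepG2, 24 h treatment, total RNA to cDNA, PCR, 6-FAM labelling, HpaI cut, capillary electrophoresis. Gain- or loss-of-signal fitted against DMSO.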

Assay [13] in a line: ATG_FoxO_CIS: Attagene CIS-FACTORIAL HepG2 Assay for human Forkhead box O (FoxO) (AID 2282943). The following applies: HepG2 Attagene cis-reporter, FoxO element, mRNA; actives raise or lower the signal. The method, boiled down: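 Values reflect reporter mRNA induction or loss in HepG2 cells 24 h post-dosing, fitted bidirectionally with DMSO as negative control and baseline. Detection used RT-PCR and fluorescence capillary electrophoresis.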

Assay [14] is described as follows: ATG_GATA_CIS: Attagene CIS-FACTORIAL HepG2 Assay for human GATA Binding Protein (AID 2282944). The following applies: HepG2 GATA cis-element reporter, Attagene multiplex mRNA; actives raise or lower the signal. In outline: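 HepG2 cells transiently transfected with multiplexed cis-element reporter units measure endogenous GATA activity; after 24 h compound exposure, reporter mRNA quantified by RT-PCR and capillary electrophoresis. Changes fitted in both directions vs DMSO.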

Assay [15] can be described thus: ATG_GLI_CIS: Attagene CIS-FACTORIAL HepG2 Assay for human Zinc Finger Protein GLI1 (AID 2282945). The following applies: HepG2, Attagene cis-factorial reporter mRNA, GLI element; actives raise or lower the signal. In outline:
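HepG2 cells transiently transfected with cis-promoter multiplexed reporter units report endogenous transcription factor activity. After 24 h chemical exposure, reporter mRNA was quantified by RT-PCR, 6-FAM labelling, HpaI digestion and capillary electrophoresis, with bidirectional fitting against DMSO.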

The nature of assay [16]: ATG_ISRE_CIS: Attagene CIS-FACTORIAL HepG2 Assay for human Interferon Regulatory Factor 1 (IRF1) binding to an Interferon-Stimulated Response Element (ISRE) (AID 2282948). The following applies: HepG2 ISRE cis-reporter (Attagene), mRNA transcription readout; actives raise or lower the signal. The method, boiled down:
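Signal reflects induction or loss of ISRE-linked reporter mRNA in transiently transfected HepG2 cells after a 24 h treatment, detected by fluorescent RT-PCR fragments on capillary electrophoresis and normalised to DMSO.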

Assay [17] in a line: ATG_M_32_CIS: Attagene CIS-FACTORIAL HepG2 Assay for M32 Transcription Factor (Internal Marker) (AID 2282949).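 Also: background control marker of the multiplexed CIS panel rather than a real target.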 The following applies: HepG2 Attagene cis-factorial M32 reporter, mRNA; actives raise or lower the signal. The method, boiled down: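 HepG2 human liver cells transiently transfected with cis-promoter-driven multiple reporter transcription units, dosed 24 h. Reporter mRNA quantified by RT-PCR, FAM-labelled primer extension, HpaI digest and capillary electrophoresis; bidirectional fit versus DMSO baseline.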

A short description of assay [18]: ATG_M_06_CIS: Attagene CIS-FACTORIAL HepG2 Assay for M06 Transcription Factor (Internal Marker) (AID 2282950). The following applies: HepG2 Attagene CIS-FACTORIAL M06 internal marker reporter; actives raise or lower the signal. In outline:
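Internal background marker within multiplexed cis-reporter HepG2 system. Cells transiently transfected, dosed 24 h; reporter mRNA measured by RT-PCR, HpaI digestion and capillary electrophoresis. Bidirectional fit relative to DMSO.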

In assay [19] the target is Paired box protein Pax-6 (Homo sapiens) (UniProt P26367). The experiment in a line: ATG_Pax6_CIS: Attagene CIS-FACTORIAL HepG2 Assay for human Paired Box 6 (PAX6) (AID 2282956). The following applies: HepG2 CIS-FACTORIAL PAX6 reporter transcription, RNA readout; actives raise or lower the signal. The method, boiled down: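 Values derive from bidirectional curve fitting of reporter mRNA signal relative to DMSO. HepG2 cells bearing transfected cis-regulated MRTUs were exposed for 24 h; transcripts were read by RT-PCR and capillary electrophoresis.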

A short description of assay [20]: ATG_PXRE_CIS: Attagene CIS-FACTORIAL HepG2 Assay for human Pregnane X Receptor Element (PXRE) (AID 2282957). The following applies: HepG2 Attagene CIS-FACTORIAL PXRE reporter, mRNA; actives raise or lower the signal. The method, boiled down:
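Fluorescent capillary electrophoresis of amplified reporter cDNA gave the signal, collected 24 h after dosing HepG2 cells that held transfected cis-element reporter constructs.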

Chain of Transcription factor E2F1 (Homo sapiens) (Q01094 whole entry, looked up): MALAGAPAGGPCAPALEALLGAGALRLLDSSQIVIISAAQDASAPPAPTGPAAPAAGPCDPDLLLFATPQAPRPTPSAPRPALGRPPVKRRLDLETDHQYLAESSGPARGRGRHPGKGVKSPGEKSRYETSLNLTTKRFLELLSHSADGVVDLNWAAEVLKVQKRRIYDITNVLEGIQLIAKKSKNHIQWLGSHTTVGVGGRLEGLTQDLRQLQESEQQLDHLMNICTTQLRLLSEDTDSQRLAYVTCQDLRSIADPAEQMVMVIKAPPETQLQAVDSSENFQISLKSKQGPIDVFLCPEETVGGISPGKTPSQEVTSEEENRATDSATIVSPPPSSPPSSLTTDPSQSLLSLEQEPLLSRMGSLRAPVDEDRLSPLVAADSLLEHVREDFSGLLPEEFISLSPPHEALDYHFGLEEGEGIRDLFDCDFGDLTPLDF
Chain of Paired box protein Pax-6 (Homo sapiens) (P26367 whole entry, looked up): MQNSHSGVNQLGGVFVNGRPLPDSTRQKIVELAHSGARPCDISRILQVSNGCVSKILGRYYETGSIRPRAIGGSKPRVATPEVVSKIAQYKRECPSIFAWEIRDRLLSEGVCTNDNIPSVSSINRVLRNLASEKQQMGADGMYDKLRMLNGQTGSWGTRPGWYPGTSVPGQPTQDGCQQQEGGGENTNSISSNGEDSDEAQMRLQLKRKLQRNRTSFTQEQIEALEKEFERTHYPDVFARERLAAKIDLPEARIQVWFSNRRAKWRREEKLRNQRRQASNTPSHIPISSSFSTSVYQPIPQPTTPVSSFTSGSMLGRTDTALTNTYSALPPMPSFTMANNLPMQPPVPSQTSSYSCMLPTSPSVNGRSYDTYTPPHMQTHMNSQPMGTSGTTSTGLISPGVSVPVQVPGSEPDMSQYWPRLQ
Chain of CCAAT/enhancer-binding protein beta (Homo sapiens) (P17676 whole entry, looked up): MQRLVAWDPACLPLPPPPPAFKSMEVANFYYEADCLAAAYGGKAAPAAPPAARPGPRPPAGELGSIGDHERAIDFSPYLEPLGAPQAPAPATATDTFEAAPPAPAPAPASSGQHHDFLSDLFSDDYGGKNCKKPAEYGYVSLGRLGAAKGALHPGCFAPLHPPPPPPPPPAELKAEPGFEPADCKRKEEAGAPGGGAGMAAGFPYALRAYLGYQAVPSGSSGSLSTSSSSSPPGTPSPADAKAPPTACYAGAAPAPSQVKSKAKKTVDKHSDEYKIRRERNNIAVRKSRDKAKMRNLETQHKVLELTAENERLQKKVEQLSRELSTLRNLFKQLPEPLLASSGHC

For the compound `CC1(C)S[C@@H]2[C@H](NC(=O)[C@H](N)c3ccccc3)C(=O)N2[C@H]1C(=O)O`, the result in assay [1], in assay [2], in assay [3], in assay [4], in [5] and in assay [6] was inactive. Moreover, the result in assay [7], in assay [8], in assay [9], in assay [10], in [11] and in [12] was inactive. The compound was called inactive in assay [13], in [14], in assay [15], in [16], in assay [17] and in assay [18]. Further, the outcome in [19] and in [20] was inactive.

Consider `CC(C)CC(=O)O`, for which the result in assay [1], in assay [2], in [3], in assay [4], in [5] and in [6] was inactive. Further, the compound was classed as inactive in assay [7], in assay [8], in [9], in assay [10], in [11] and in [12]. Besides, the compound was classed as inactive in assay [13], in assay [14], in assay [15], in [16], in assay [17] and in assay [18]. Also, the compound was called inactive in assay [19] and in [20].

Turning to `CC(C)n1c(/C=C/[C@@H](O)C[C@@H](O)CC(=O)O)c(-c2ccc(F)cc2)c2ccccc21`, the result in assay [1], in assay [2], in assay [3], in [4], in assay [5] and in assay [6] was inactive. Also, the outcome in assay [7], in assay [8], in [9], in [10], in assay [11] and in assay [12] was inactive. Further, the outcome in [13], in assay [14], in assay [15], in [16], in assay [17] and in assay [18] was inactive. Also, the call in assay [19] was inactive. Moreover, the AC50 (usually the concentration at which the activity in the assay is half-maximal) in [20] was 3.98 µM (active).

With `CCCCCCCCCCCCCC`, the outcome in assay [1], in [2], in assay [3], in assay [4], in assay [5] and in assay [6] was inactive. The compound was classed as inactive in assay [7], in assay [8], in assay [9], in assay [10], in assay [11] and in assay [12]. Further, the result in assay [13], in assay [14], in [15], in [16], in [17] and in [18] was inactive. Moreover, the result in assay [19] and in assay [20] was inactive.

Regarding `C=C(C)C(=O)OCCCCCC`, the call in assay [1], in assay [2], in [3], in assay [4], in assay [5] and in [6] was inactive. The compound was called inactive in assay [7], in assay [8], in [9], in assay [10], in assay [11] and in assay [12]. Further, the compound was classed as inactive in assay [13], in assay [14], in [15], in assay [16], in [17] and in [18]. Further, the call in assay [19] was inactive. For the same compound, the AC50 in assay [20] is 26.5 µM (active).

Consider `CC1=C(CC=O)C(C)(C)CCC1`, for which the call in [1], in assay [2], in assay [3], in assay [4], in assay [5] and in assay [6] was inactive. Also, the compound was called inactive in assay [7], in [8], in [9], in assay [10], in assay [11] and in [12]. In addition, the compound was classed as inactive in [13], in assay [14], in [15], in [16], in [17] and in assay [18]. Further, the compound was called inactive in assay [19]. In addition, in assay [20], the AC50 was 0.734 µM (active).

`CN(C)c1ccc(C(c2ccccc2)c2ccc(N(C)C)cc2)cc1`: the compound was called inactive in assay [1], in assay [2], in assay [3], in assay [4], in assay [6] and in assay [8]. Besides, the outcome in assay [9], in [10], in [11], in [12], in assay [13] and in [14] was inactive. Further, the result in [15], in [16], in [17], in assay [18] and in assay [19] was inactive. For the same compound, the AC50 in assay [5] was 100 µM (active); in assay [7], 100 µM (active); in assay [20] it was 3.06 µM (active).
